In PubChem BioAssay (NCI):
About 79,000 compounds went through this panel and 15% of them were active in at least one assay; those are over-represented in the sample as a whole. Values without a mark were called inactive. Calls of active or inactive are those of the source. No stated cut-off is given here; in the data, active means growth inhibition above about 70%; inactive means the rest.

Assays:
[1] = NCI Yeast Anticancer Drug Screen. Data for the rad52 strain (AID 147);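 further: 0% = growth of vehicle-treated control cultures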; settings: S. cerevisiae rad52 mutant growth inhibition, hits give high values
Method in brief: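 Growth of repair-deficient yeast cells was compared between compound-treated and vehicle-treated cultures to give percent inhibition.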

[2] = NCI Yeast Anticancer Drug Screen. Data for the mgt1 strain (AID 153); settings: S. cerevisiae mgt1 mutant growth inhibition, hits give high values
Method in brief: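 Compounds were applied to mgt1 mutant yeast, and growth was then compared against vehicle-treated control cultures to give percent inhibition.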

[3] = NCI Yeast Anticancer Drug Screen. Data for the rad50 strain (AID 155);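 further: 0% = growth of vehicle-only cultures of the same strain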; settings: S. cerevisiae rad50 strain growth inhibition, hits give high values
Method in brief: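 Growth of the mutant yeast was measured after compound exposure and referenced to vehicle-treated cultures.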

[4] = NCI Yeast Anticancer Drug Screen. Data for the mec2-1 strain (AID 157); settings: S. cerevisiae mec2-1 strain, hits give high values
Method in brief: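 Compounds were applied to mec2-1 yeast cells. Their growth was then compared with that of vehicle-treated cultures to give growth inhibition.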

[5] = NCI Yeast Anticancer Drug Screen. Data for the rad14 strain (AID 159);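 further: 0% = growth of vehicle-treated control cultures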; settings: S. cerevisiae rad14 strain growth inhibition, hits give high values
Method in brief: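 Here, inhibition of yeast growth was measured after compound exposure, using a strain with a genetic defect in DNA damage repair and vehicle-treated cultures as the reference.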

[6] = NCI Yeast Anticancer Drug Screen. Data for the sgs1 mgt1 strain (AID 161);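 further: 0% = growth of cultures given vehicle only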; settings: S. cerevisiae sgs1 mgt1 strain, hits give high values
Method in brief: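 Compounds are added to genetically altered yeast, and growth is compared with cultures given vehicle alone to give percent inhibition.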

[7] = NCI Yeast Anticancer Drug Screen. Data for the CLN2oe strain (AID 163);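 further: 0% = growth of vehicle-only control cultures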; settings: S. cerevisiae CLN2oe strain, hits give high values
Method in brief: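 Cells of an engineered yeast line with disturbed cell-cycle regulation are treated with compound. Inhibition of growth is then calculated relative to the vehicle-treated reference.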

[8] = NCI Yeast Anticancer Drug Screen. Data for the cln2 rad14 strain (AID 165);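 further: 0% = growth equal to vehicle treated cultures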; settings: S. cerevisiae cln2 rad14 strain, hits give high values
Method in brief: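 Strain: cln2 rad14 yeast, altered in cell cycle control and DNA damage repair. Read-out: growth inhibition vs vehicle.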

[9] = NCI Yeast Anticancer Drug Screen. Data for the bub3 strain (AID 167); settings: S. cerevisiae bub3 mutant strain, hits give high values
Method in brief: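 Whole-cell yeast assay. The mutant strain was incubated with compounds, and growth inhibition was determined by comparison with vehicle-treated cells.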

[10] = NCI Yeast Anticancer Drug Screen. Data for the wt2 strain (AID 169);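 further: 0% = growth of vehicle-treated yeast cultures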; settings: S. cerevisiae wt2 strain growth inhibition, hits give high values
Method in brief: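 Growth of compound-treated yeast is measured and expressed as inhibition relative to vehicle-only controls.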

[11] = NCI Yeast Anticancer Drug Screen. Data for the mlh1 strain (AID 171);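 further: 0% = growth of vehicle-treated control cultures of the same strain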; settings: S. cerevisiae mlh1 strain growth inhibition, hits give high values
Method in brief: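 Test agents were incubated with yeast bearing a defined DNA damage repair or cell cycle control alteration; values are growth inhibition normalised to vehicle-treated cultures.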

[12] = NCI Yeast Anticancer Drug Screen. Data for the sgs1 strain (AID 173);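 further: 0% = growth of vehicle-only control cultures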; settings: S. cerevisiae sgs1 mutant, hits give high values
Method in brief: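 Strain with an altered DNA repair or cell cycle pathway exposed to compound. Growth then measured. Value = inhibition versus vehicle control.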

[13] = NCI Yeast Anticancer Drug Screen. Data for the mlh1 rad18 strain (AID 175); settings: S. cerevisiae mlh1 rad18 strain growth inhibition, hits give high values
Method in brief: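 A repair-deficient yeast strain is exposed to test compound, and growth is scored relative to vehicle-treated controls.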

[14] = NCI Yeast Anticancer Drug Screen. Data for the rad18 strain (AID 177); settings: S. cerevisiae rad18 mutant growth inhibition, hits give high values
Method in brief: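 DNA-repair-defective yeast; compound treatment; growth inhibition scored against vehicle.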

[15] = NCI Yeast Anticancer Drug Screen. Data for the wt1 strain (AID 149);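 further: 0% = growth of vehicle-treated wt1 cultures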; settings: S. cerevisiae wt1 strain (SPY 50644) growth inhibition, hits give high values
Method in brief: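 Measured: growth of wt1 yeast under compound versus vehicle treatment, reported as inhibition.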

[16] = NCI Yeast Anticancer Drug Screen. Data for the rad50EPP+ strain (AID 151);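 further: 0% = growth of vehicle-treated control cultures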; settings: S. cerevisiae rad50 mutant strain, hits give high values
Method in brief: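 Measured: growth inhibition of rad50EPP+ yeast. Reference: vehicle-treated controls. Screen uses strains with defined genetic alterations in DNA damage repair or cell cycle control.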

[17] = at 5.0 µM (retest, dose inferred, filed as 0.5)
[18] = at 50.0 µM (retest, dose inferred, filed as 5.0)

Work on `CN1C(=O)c2ccc3ccccc3c2C1=O` yielded a growth inhibition ([1]; at 1.2 µM) of 7%, a growth inhibition ([1]; at 3.7 µM) of 11% and a growth inhibition ([1]; at 11.0 µM) of 35%. It also gave a growth inhibition ([1]; at 33.0 µM) of 53%, a growth inhibition ([1]; at 100.0 µM) of 68% and a growth inhibition ([2]; at 1.2 µM) of 1%. The growth inhibition ([2]; at 3.7 µM) was 1%, the growth inhibition ([2]; at 11.0 µM) was 20% and the growth inhibition ([2]; at 33.0 µM) was 18%. It also gave a growth inhibition ([2]; at 100.0 µM) of 25%, a growth inhibition ([3]; at 1.2 µM) of 12% and a growth inhibition ([3]; at 3.7 µM) of 32%. For the same compound, the growth inhibition [3, 17] was 4%, the growth inhibition ([3]; at 11.0 µM) was 61% and the growth inhibition ([3]; at 33.0 µM) was 63%. For the same compound, the growth inhibition [3, 18] was 62%, the growth inhibition ([3]; at 50.0 µM) was 84.5% (active) and the growth inhibition ([3]; at 100.0 µM) was 70% (active). The growth inhibition ([4]; at 1.2 µM) was -5%, the growth inhibition ([4]; at 3.7 µM) was 0% and the growth inhibition [4, 17] was 0%. It also gave a growth inhibition ([4]; at 11.0 µM) of 0%, a growth inhibition ([4]; at 33.0 µM) of 17% and a growth inhibition [4, 18] of 29%. The growth inhibition ([4]; at 50.0 µM) was 41.9%, the growth inhibition ([4]; at 100.0 µM) was 26% and the growth inhibition ([5]; at 1.2 µM) was 3%. The growth inhibition ([5]; at 3.7 µM) was 8%, the growth inhibition ([5]; at 11.0 µM) was 20% and the growth inhibition ([5]; at 33.0 µM) was 32%. It also gave a growth inhibition ([5]; at 100.0 µM) of 43%, a growth inhibition [6, 17] of 27% and a growth inhibition [6, 18] of 54%. It also gave a growth inhibition ([6]; at 50.0 µM) of 43%, a growth inhibition ([7]; at 1.2 µM) of 3% and a growth inhibition ([7]; at 3.7 µM) of 6%. It also gave a growth inhibition ([7]; at 11.0 µM) of 18%, a growth inhibition ([7]; at 33.0 µM) of 21% and a growth inhibition ([7]; at 100.0 µM) of 27%. For the same compound, the growth inhibition [8, 17] was -39%, the growth inhibition [8, 18] was 6% and the growth inhibition ([8]; at 50.0 µM) was 33.4%. The growth inhibition ([9]; at 1.2 µM) was 6%, the growth inhibition ([9]; at 3.7 µM) was 8% and the growth inhibition [9, 17] was 4%. It also gave a growth inhibition ([9]; at 11.0 µM) of 37%, a growth inhibition ([9]; at 33.0 µM) of 35% and a growth inhibition [9, 18] of 37%. The growth inhibition ([9]; at 50.0 µM) was 48.8%, the growth inhibition ([9]; at 100.0 µM) was 32% and the growth inhibition ([10]; at 1.2 µM) was 2%. For the same compound, the growth inhibition ([10]; at 3.7 µM) was 3%, the growth inhibition ([10]; at 11.0 µM) was 12% and the growth inhibition ([10]; at 33.0 µM) was 24%. It also gave a growth inhibition ([10]; at 100.0 µM) of 39%, a growth inhibition ([11]; at 1.2 µM) of 2% and a growth inhibition ([11]; at 3.7 µM) of 3%. The growth inhibition ([11]; at 11.0 µM) was 22%, the growth inhibition ([11]; at 33.0 µM) was 29% and the growth inhibition ([11]; at 100.0 µM) was 27%. It also gave a growth inhibition ([12]; at 1.2 µM) of 0%, a growth inhibition ([12]; at 3.7 µM) of 1% and a growth inhibition ([12]; at 11.0 µM) of 14%. The growth inhibition ([12]; at 33.0 µM) was 25%, the growth inhibition ([12]; at 100.0 µM) was 42% and the growth inhibition [13, 17] was -25%. The growth inhibition [13, 18] was 40%, the growth inhibition ([13]; at 50.0 µM) was 23.3% and the growth inhibition ([14]; at 1.2 µM) was 6%. The growth inhibition ([14]; at 3.7 µM) was 15%, the growth inhibition ([14]; at 11.0 µM) was 45% and the growth inhibition ([14]; at 33.0 µM) was 39%. For the same compound, the growth inhibition ([14]; at 100.0 µM) was 35%.
In the case of `CCO/C(C)=C(/C#N)C(N)=S`, the growth inhibition ([15]; at 1.2 µM) is reported as -1%, the growth inhibition ([15]; at 3.7 µM) is reported as -2% and the growth inhibition ([15]; at 11.0 µM) is reported as 0%. It also gave a growth inhibition ([15]; at 33.0 µM) of 0%, a growth inhibition ([15]; at 100.0 µM) of 1% and a growth inhibition ([16]; at 1.2 µM) of -3%. It also gave a growth inhibition ([16]; at 3.7 µM) of -6%, a growth inhibition ([16]; at 11.0 µM) of -11% and a growth inhibition ([16]; at 33.0 µM) of -16%. The growth inhibition ([16]; at 100.0 µM) was 2%, the growth inhibition ([3]; at 1.2 µM) was 1% and the growth inhibition ([3]; at 3.7 µM) was -1%. It also gave a growth inhibition [3, 17] of 13%, a growth inhibition ([3]; at 11.0 µM) of -1% and a growth inhibition ([3]; at 33.0 µM) of 0%. For the same compound, the growth inhibition [3, 18] was 67%, the growth inhibition ([3]; at 50.0 µM) was 60% and the growth inhibition ([3]; at 100.0 µM) was 2%. The growth inhibition ([4]; at 1.2 µM) was -2%, the growth inhibition ([4]; at 3.7 µM) was 1% and the growth inhibition [4, 17] was 3%. It also gave a growth inhibition ([4]; at 11.0 µM) of -1%, a growth inhibition ([4]; at 33.0 µM) of -1% and a growth inhibition [4, 18] of 2%. It also gave a growth inhibition ([4]; at 50.0 µM) of 35.5%, a growth inhibition ([4]; at 100.0 µM) of 1% and a growth inhibition ([5]; at 1.2 µM) of -2%. For the same compound, the growth inhibition ([5]; at 3.7 µM) was -2%, the growth inhibition ([5]; at 11.0 µM) was 0% and the growth inhibition ([5]; at 33.0 µM) was 0%. For the same compound, the growth inhibition ([5]; at 100.0 µM) was 4%, the growth inhibition [6, 17] was -9% and the growth inhibition [6, 18] was 73% (active). For the same compound, the growth inhibition ([6]; at 50.0 µM) was 40.3%, the growth inhibition ([7]; at 1.2 µM) was -3% and the growth inhibition ([7]; at 3.7 µM) was -4%. For the same compound, the growth inhibition ([7]; at 11.0 µM) was -1%, the growth inhibition ([7]; at 33.0 µM) was -8% and the growth inhibition ([7]; at 100.0 µM) was -11%. The growth inhibition [8, 17] was 5%, the growth inhibition [8, 18] was 21% and the growth inhibition ([8]; at 50.0 µM) was 85.3% (active). For the same compound, the growth inhibition ([9]; at 1.2 µM) was -4%, the growth inhibition ([9]; at 3.7 µM) was -3% and the growth inhibition [9, 17] was 4%. The growth inhibition ([9]; at 11.0 µM) was -3%, the growth inhibition ([9]; at 33.0 µM) was -7% and the growth inhibition [9, 18] was 70% (active). The growth inhibition ([9]; at 50.0 µM) was 74.7% (active), the growth inhibition ([9]; at 100.0 µM) was -4% and the growth inhibition ([10]; at 1.2 µM) was -1%. The growth inhibition ([10]; at 3.7 µM) was -2%, the growth inhibition ([10]; at 11.0 µM) was 0% and the growth inhibition ([10]; at 33.0 µM) was 1%. For the same compound, the growth inhibition ([10]; at 100.0 µM) was 1%, the growth inhibition ([11]; at 1.2 µM) was -2% and the growth inhibition ([11]; at 3.7 µM) was -3%. The growth inhibition ([11]; at 11.0 µM) was -1%, the growth inhibition ([11]; at 33.0 µM) was -3% and the growth inhibition ([11]; at 100.0 µM) was 0%. For the same compound, the growth inhibition ([12]; at 1.2 µM) was -1%, the growth inhibition ([12]; at 3.7 µM) was 3% and the growth inhibition ([12]; at 11.0 µM) was 1%. It also gave a growth inhibition ([12]; at 33.0 µM) of 3%, a growth inhibition ([12]; at 100.0 µM) of 6% and a growth inhibition [13, 17] of 3%. The growth inhibition [13, 18] was 84% (active), the growth inhibition ([13]; at 50.0 µM) was 42.9% and the growth inhibition ([14]; at 1.2 µM) was 0%. For the same compound, the growth inhibition ([14]; at 3.7 µM) was -1%, the growth inhibition ([14]; at 11.0 µM) was 7% and the growth inhibition ([14]; at 33.0 µM) was -1%. For the same compound, the growth inhibition ([14]; at 100.0 µM) was 4%.
